Measured values from PubChem BioAssay (NCI).
About 83,000 compounds went through this panel and 20% of them were active in at least one assay; those are over-represented in the sample as a whole.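 Growth was measured after 48 h exposure to one concentration of compound in 96-well plates. Values under 10 count as active.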 Calls of active or inactive are those of the source.

Key:
Assay in all cases: NCI-60 one-dose screen, 48 h (100 = growth as untreated, 0 = no growth, -100 = all killed)
Conditions in all cases: 10 µM unless noted
[1] = tested on: NCI-H23 lung
[2] = tested on: NCI-H226 lung
[3] = tested on: NCI-H322M lung
[4] = tested on: HOP-62 NSCLC
[5] = tested on: NCI-H460 lung
[6] = tested on: HOP-92 NSCLC
[7] = tested on: NCI-H522 lung
[8] = tested on: A549/ATCC NSCLC
[9] = tested on: 786-0 renal
[10] = tested on: COLO 205 colon

Measured: growth

N/N=C(\N)c1c(N)nc(=S)[nH]c1-c1ccc(Cl)cc1Cl
inactive: [1] 103% | [2] 106% | [3] 106% | [4] 92.5% | [5] 116% | [6] 76.2% | [7] 95.3% | [8] 104% | [9] 101% | [10] 120%

CC(=O)Nc1cccc(Nc2nccc(N[C@@H](C)c3ccccc3)n2)c1
active: [4] 8.72% | [5] 5.42% | [7] -43.4% | [10] -3.46%
inactive: [1] 18.2% | [2] 34.7% | [3] 40.6% | [6] 45% | [8] 16.4% | [9] 26.6%

CC(=O)Nc1cccc(Nc2nc(N[C@H]3CCCc4ccccc43)c3ccccc3n2)c1
inactive: [1] 104% | [2] 111% | [3] 103% | [4] 102% | [5] 104% | [6] 110% | [7] 97.5% | [8] 104% | [9] 106% | [10] 109%

Cc1cnc(C(=O)NNc2nc3cc(F)ccc3n3c(C(=O)N4CC5CC(C4)N5)ccc23)cn1
active: [5] 9.91% | [9] -2.57%
inactive: [1] 51.1% | [2] 12.5% | [3] 35.4% | [4] 59.3% | [6] 65.2% | [7] 57.8% | [8] 25.4% | [10] 10.5%

COc1cccc(COc2ccc(NC(=O)Nc3ccc(Cl)c(C(F)(F)F)c3)cc2)c1
active: [6] 6.12%
inactive: [1] 21.1% | [2] 43.2% | [3] 16.3% | [4] 34.3% | [5] 17.5% | [7] 22.1% | [8] 16% | [9] 34.5% | [10] 46.2%

CN1CCN(c2ccc3c(c2)nc(NNC(=O)c2ncccn2)c2cccn23)CC1
inactive: [8] 12.5%
active: [1] 4.51% | [2] -22.8% | [3] -7.59% | [4] -19.7% | [5] 3.42% | [6] -14.8% | [7] -7.36% | [9] -96.8% | [10] -85.7%

CCCCSc1nc(NCCc2c[nH]c3ccccc23)c(C#N)c(-c2ccc(OC)cc2)n1
inactive: [1] 48.3% | [2] 60.9% | [3] 87.4% | [4] 57% | [5] 33.4% | [6] 47.3% | [7] 57.7% | [8] 61.3% | [9] 54.8% | [10] 74.6%

COc1cc(NC(=O)c2cccc(C3CCc4c(cc(OC)c(OC)c4OC)O3)c2)cc(OC)c1OC (stereo not given)
active: [7] -9.86% | [10] 3.7%
inactive: [1] 36.9% | [2] 21.4% | [3] 39.2% | [4] 30.6% | [5] 29.1% | [6] 52.4% | [8] 19.5% | [9] 24.3%

Cc1cc(=O)oc2cc(OCCCOc3ccc(/C=C/C(=O)Nc4ccccc4N)cc3)ccc12
inactive: [1] 45.2% | [2] 18.4% | [3] 54.7% | [4] 16.7% | [5] 14.5% | [6] 43.4% | [8] 25.8% | [9] 26.1%
active: [7] -13.8% | [10] -53.6%

Cc1cc(=O)oc2cc(OCCCCOc3ccc(/C=C/C(=O)Nc4ccccc4N)cc3)ccc12
inactive: [1] 76% | [2] 47.9% | [3] 82.2% | [4] 69.7% | [5] 45.2% | [6] 83% | [7] 35.7% | [8] 46.9% | [9] 49.5% | [10] 44.9%

NS(=O)(=O)c1ccc(-n2cc(-c3cccc(NC(=O)c4cc(C(F)(F)F)cc(C(F)(F)F)c4)c3)nn2)cc1
active: [6] -16.9%
inactive: [1] 41.1% | [2] 27.5% | [3] 65.8% | [4] 15% | [5] 71.4% | [7] 75.4% | [8] 56.7% | [9] 44.2% | [10] 91.7%

O=C1NC(=O)/C(=C/c2ccccc2OCc2cc3ccccc3nc2Cl)S1
inactive: [1] 68.8% | [2] 75.4% | [3] 79.4% | [4] 33.6% | [5] 91.9% | [6] 56.8% | [7] 79.1% | [8] 76.9% | [9] 78.2% | [10] 117%

CCN1C(=O)N(CC)C2NNC(Sc3c(C(=O)O)c4ccccc4n(C4CCCC4)c3=O)=NC21 (stereo not given)
active: [5] 4.22% | [7] -23.1% | [10] -31.1%
inactive: [1] 36.8% | [2] 42% | [3] 67.3% | [4] 44.1% | [6] 73.4% | [8] 28.2% | [9] 22.9%

CN(C)c1ccnc(CNCCSC2(c3ccc(C(F)(F)F)cc3)c3ccccc3CCc3ccccc32)c1
active: [1] -31.8% | [2] -31.6% | [3] 8.82% | [4] -57.8% | [5] -80.5% | [6] -17.7% | [7] -82.6% | [8] -27.6% | [9] -6.83% | [10] -83.7%

COc1cc2c(c(OC)c1OC)C(=O)CC(c1cccc(NC(=O)c3cccc(NC(=O)[C@H](C)NC(=O)OC(C)(C)C)c3)c1)O2 (stereo not given in full)
inactive: [1] 70.4% | [2] 53.1% | [3] 105% | [4] 73.6% | [5] 76.1% | [6] 74.4% | [7] 21% | [8] 59.9% | [9] 86.4% | [10] 81.8%

COc1cc2c(c(OC)c1OC)C(=O)CC(c1cccc(NC(=O)c3cc(N)ccc3Cl)c1)O2 (stereo not given)
inactive: [1] 71.9% | [2] 54.3% | [3] 89% | [4] 77.3% | [5] 67.2% | [6] 69.5% | [8] 71.5% | [9] 84.7% | [10] 86.2%
active: [7] 8.06%

COc1ccc(C(=O)/C=C/c2ccccc2Cl)cc1S(N)(=O)=O
inactive: [1] 117% | [2] 106% | [3] 102% | [4] 124% | [5] 103% | [6] 102% | [7] 102% | [8] 112% | [9] 104% | [10] 106%

CCCCSc1nc(NCCc2c[nH]c3ccccc23)c(C#N)c(-c2ccccc2)n1
active: [6] -1.67%
inactive: [1] 15.8% | [2] 44.6% | [3] 83.8% | [4] 39.7% | [5] 14.5% | [7] 47.4% | [8] 39.1% | [9] 10.6% | [10] 24.8%

Cc1c(C(=O)NNC(=O)c2ccc(Cl)cc2)nnn1-c1ccc(Br)cc1
inactive: [1] 102% | [2] 97.1% | [3] 91% | [4] 98.4% | [5] 107% | [6] 91.6% | [7] 97.6% | [8] 100% | [9] 98.8% | [10] 104%

NS(=O)(=O)c1ccc(NNC(=O)CCC(=O)c2ccccc2)cc1
inactive: [1] 105% | [2] 100% | [3] 109% | [4] 100% | [5] 107% | [6] 93.3% | [7] 89.1% | [8] 103% | [9] 98.4% | [10] 118%

COc1ccc(C(=O)/C=C/c2cccc(Cl)c2)cc1S(N)(=O)=O
inactive: [2] 38.3% | [3] 10.7% | [6] 85.8%
active: [1] -10.4% | [4] -37.4% | [5] 3.05% | [7] -50.1% | [8] -81.7% | [9] -57.3% | [10] -65.1%

CC(=O)Nc1cccc(-c2nc3cc(-c4ccc(O)cc4)ccc3n2C)c1
inactive: [1] 48.8% | [2] 49.8% | [3] 67.1% | [4] 54.3% | [5] 55.4% | [6] 93.7% | [7] 26.7% | [8] 35.2% | [9] 63.2% | [10] 56.5%

CC(C)CSc1nc(NCCc2c[nH]c3ccccc23)c(C#N)c(-c2ccc(F)cc2)n1
inactive: [1] 72.9% | [2] 44.9% | [3] 91.2% | [4] 34.9% | [5] 11.6% | [6] 50.9% | [7] 62.4% | [8] 51.2% | [9] 67.9% | [10] 31.6%

Cc1cc(N=C2NC(=O)CS2)n[nH]1
inactive: [1] 110% | [2] 132% | [3] 95.5% | [4] 116% | [5] 113% | [6] 115% | [7] 103% | [8] 109% | [9] 103% | [10] 108%

CC(=O)NNc1ccc2nnc(-c3ccccc3)n2n1
inactive: [1] 96.6% | [2] 105% | [3] 102% | [4] 116% | [5] 106% | [6] 109% | [7] 109% | [8] 102% | [9] 104% | [10] 104%
